Assay results taken from PubChem BioAssay.
A number with no mark means an inactive call. How the calls were made is not given here.

molecular target: L-lactate dehydrogenase (Plasmodium falciparum (isolate CDC / Honduras)) (UniProt Q27743); experiment: PfLDH activity inhibition – cell lysate, 3D7 strain, counter-screen for P. falciparum growth inhibition project (AID 2304);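 further: 0% = vehicle and 100% = reference inhibitor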; settings: P. falciparum 3D7 crude extract, LDH APAD/NBT absorbance; at 2 µM; active compounds read high
Sequence (Q27743 whole entry, looked up): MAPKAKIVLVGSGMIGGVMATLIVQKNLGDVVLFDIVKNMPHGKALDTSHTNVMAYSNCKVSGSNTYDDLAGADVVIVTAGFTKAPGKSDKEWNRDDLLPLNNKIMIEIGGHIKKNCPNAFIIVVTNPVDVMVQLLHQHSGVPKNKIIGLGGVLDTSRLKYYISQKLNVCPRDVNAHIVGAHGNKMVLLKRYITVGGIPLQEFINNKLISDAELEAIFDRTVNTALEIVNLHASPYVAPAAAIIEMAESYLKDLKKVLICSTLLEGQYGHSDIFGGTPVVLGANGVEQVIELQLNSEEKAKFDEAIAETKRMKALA

SMILES	inhibition
COc1c(CNCCCCCCNCc2cc(Cl)c3ccccc3c2OC)cc(Cl)c2ccccc12	-4%
CCCc1cc(OC)c(CC2c3cccc(O)c3CCN2C)cc1OC (centres undefined)	0%
CCOc1ccccc1CNc1nccc(NCc2ccccc2OC)n1	-2%
OCc1ccc2nc3c(cc2c1)-c1cccc2cccc-3c12	4%
COc1ccc2ncc(F)c(CCN3CCC(NCc4cc5c(cn4)OCCS5)CC3)c2c1	-6%
CN1CCN(c2ccnc3ccc(NC(=O)Nc4ccc(Cl)c(Cl)c4)cc23)CC1	-4%
CCN(CC)CCOc1ccc(C(O)(C#CC(O)(c2ccc(Br)cc2)c2ccc(OCCN(CC)CC)cc2)c2ccc(Br)cc2)cc1 (centres undefined)	7%
CC(=O)Nc1cccc(C(=O)Nc2ccc(-c3cccc(-c4nc5c(C)cccc5[nH]4)c3)cc2)c1	-4%
Cn1cncc1C(=O)Nc1cccc(-c2csc(-c3nc4ccccc4[nH]3)c2)c1	-3%
OCCN1CCN(c2nc(Nc3cccc(F)c3)c3cnn(-c4ccccc4)c3n2)CC1	-2%
Cc1cccc2[nH]c(-c3cccc(-c4ccc(NC(=O)COC(C)C)cc4)c3)nc12	7%
CN(C)CCC1CCCc2ccc(NC(=O)Nc3cccc(Cl)c3Cl)cc21 (centres undefined)	5%
FC(F)(F)c1ccc2nc(-c3ccc(-c4cccc(CNCc5cnn(-c6ccccc6)n5)c4)s3)[nH]c2c1	-2%
O=C(NCCCN1CCOCC1)c1csc(Nc2ccc(Cl)c(Cl)c2)n1	2%
